Where “and” joins values, the source holds several entries; their conditions need not be identical. Identical values can stand only once. About 2,000 (36%) of roughly 5,500 compounds were called active. About 18% were inconclusive and are not listed. No stated cut-off is given here; in the data, active means normalized growth mostly below about 0.91 (no sharp cut-off); inconclusive means no clear call, values can overlap the other calls; inactive means mostly above about 0.92. This is one part of the list.
Assay: chemical genetic growth profiling, strain panel (AID 1159580);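 further: tested at 20 µM; growth read once vehicle control cultures reached saturation at 30 °C; 1 = growth at the plate median or of vehicle wells; lower values mean less growth of the strain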
Conditions: S. cerevisiae deletion strains, growth OD

Measured: normalized growth

Nc1ncn([C@@H]2O[C@H](CO)[C@@H](O)[C@H]2O)c(=O)n1
inactive: locus YAL021C, strain ccr4, active compounds read low 1.01 | locus YAL026C, strain drs2, active compounds read low 0.998 | locus YAL030W, strain snc1, active compounds read low 0.996 | locus YBL061C, strain skt5, active compounds read low 0.987 | locus YBR009C, strain hhf1, active compounds read low 0.992 | locus YBR021W, strain FUR4, active compounds read low 0.999 | locus YBR023C, strain chs3, active compounds read low 1 | locus YBR171W, strain sec66, active compounds read low 0.962 | locus YBR229C, strain ROT2, active compounds read low 1.01 | locus YBR231C, strain swc5, active compounds read low 0.973 | locus YBR279W, strain paf1, active compounds read low 0.995 | locus YCL011C, strain gbp2, active compounds read low 1.01 | locus YCL016C, strain dcc1, active compounds read low 0.987 | locus YCL029C, strain bik1, active compounds read low 1 | locus YCL061C, strain MRC1, active compounds read low 0.989 | locus YCL069W, strain vba3, active compounds read low 0.979 | locus YCR088W, strain abp1, active compounds read low 0.996 | locus YDL005C, strain med2, active compounds read low 0.972 | locus YDL035C, strain GPR1, active compounds read low 1.02 | locus YDL040C, strain nat1, active compounds read low 0.981 | locus YDL074C, strain BRE1, active compounds read low 1.03 | locus YDL101C, strain DUN1, active compounds read low 1.01 | locus YDL134C, strain PPH21, active compounds read low 1.01 | locus YDL185W, strain tfp1, active compounds read low 0.99 | locus YDL192W, strain arf1, active compounds read low 0.994 | locus YDR001C, strain nth1, active compounds read low 0.984 | locus YDR069C, strain doa4, active compounds read low 0.976 | locus YDR101C, strain arx1, active compounds read low 0.996 | locus YDR137W, strain rgp1, active compounds read low 1 | locus YDR159W, strain sac3, active compounds read low 1 | locus YDR162C, strain NBP2, active compounds read low 1.01 | locus YDR195W, strain ref2 0.91 | locus YDR297W, strain sur2, active compounds read low 0.993 | locus YDR318W, strain mcm21, active compounds read low 0.999 | locus YDR334W, strain swr1, active compounds read low 0.989 | locus YDR335W, strain msn5, active compounds read low 0.98 | locus YDR388W, active compounds read low 0.997 | locus YDR392W, strain spt3, active compounds read low 1.02 | locus YDR502C, strain sam2, active compounds read low 1.01 | locus YEL003W, strain gim4, active compounds read low 0.982 | locus YEL037C, strain rad23, active compounds read low 0.992 | locus YEL061C, strain CIN8 (second series), active compounds read low 0.986 | locus YEL061C, strain CIN8, active compounds read low 1.01 | locus YER015W, strain faa2, active compounds read low 0.99 | locus YER016W, strain bim1, active compounds read low 1.01 | locus YER110C, active compounds read low 1.01 | locus YER111C, strain swi4, active compounds read low 0.959 | locus YER155C, strain BEM2 (second series), active compounds read low 0.978 | locus YER155C, strain BEM2, active compounds read low 1.01 | locus YER167W, strain BCK2, active compounds read low 0.996 | locus YFR010W, strain ubp6, active compounds read low 0.983 | locus YGL078C, strain dbp3, active compounds read low 0.992 | locus YGL086W, strain mad1, active compounds read low 1 | locus YGL167C, strain pmr1, active compounds read low 0.987 | locus YGL173C, strain kem1, active compounds read low 0.971 | locus YGL227W, strain vid30, active compounds read low 0.983 | locus YGL240W, strain doc1, active compounds read low 0.951 | locus YGL248W, strain PDE1, active compounds read low 1.02 | locus YGL253W, strain hxk2, active compounds read low 0.989 | locus YGR078C, strain PAC10, active compounds read low 1.03 | locus YGR135W, strain pre9, active compounds read low 0.99 | locus YGR229C, strain SMI1, active compounds read low 1.02 | locus YGR252W, strain gcn5, active compounds read low 0.962 | locus YHR013C, strain ard1, active compounds read low 0.979 | locus YHR027C, strain rpn1, active compounds read low 0.994 | locus YHR030C, strain SLT2, active compounds read low 1.01 and 0.98 | locus YHR079C, strain IRE1 (second series), active compounds read low 0.989 | locus YHR079C, strain IRE1, active compounds read low 0.997 | locus YHR094C, strain hxt1, active compounds read low 0.987 | locus YHR129C, strain ARP1, active compounds read low 1.01 | locus YHR142W, strain chs7, active compounds read low 0.974 | locus YHR200W, strain rpn10, active compounds read low 0.993 | locus YIL066C, strain RNR3, active compounds read low 1.02 | locus YIL073C, strain SPO22, active compounds read low 0.973 | locus YIL125W, strain kgd1, active compounds read low 0.997 | locus YIR030C, strain dcg1, active compounds read low 1 | locus YJL092W, strain hpr5, active compounds read low 0.984 | locus YJL095W, strain BCK1 (second series), active compounds read low 0.972 | locus YJL095W, strain BCK1, active compounds read low 1.03 and 0.98 | locus YJL115W, strain asf1, active compounds read low 0.97 | locus YJL129C, strain trk1, active compounds read low 0.966 | locus YJL134W, strain LCB3, active compounds read low 1 | locus YJL154C, strain vps35, active compounds read low 0.981 | locus YJL164C, strain tpk1, active compounds read low 0.996 | locus YJL166W, strain qcr8, active compounds read low 0.973 | locus YJL168C, strain set2, active compounds read low 0.995 | locus YJL187C, strain SWE1 (second series), active compounds read low 1.03 | locus YJL187C, strain SWE1, active compounds read low 0.983 | locus YJR043C, strain POL32, active compounds read low 1.01
